Compound activity: PubChem BioAssay, National Center for Advancing Translational Sciences (NCATS)
In the library only some 7.3% were active in any assay of this set; here they are far more common.
FMDV antiviral: foot and mouth disease virus antiviral activity | FMDV antiviral cell-based qHTS | Potency, µM (highest dose often 57.9 µM), inactives show at the top dose activity change, negative = inhibition, usual class: inhibitors | hit rate 1.2% among 410,000 | AID 1159524; calls by dose curve; tested in HEK293T cells; also: read-out not given here; potency is read from the fitted curve at half-maximal effect; nearly all actives have a fitted effect of over 45% in size
HCMV antiviral: inhibitors of human cytomegalovirus. activity change, negative = inhibition, % at 57.5 µM. hit rate 4.5% among 410,000. HFF cells, HCMV-luciferase reporter, 72 h; active compounds read low; in the data active = activity change below about -60%; inconclusive = no clear call, values can overlap the other calls; inactive = above about -39%
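Cell-based, HFFs, 1000 cells/well, 16 h 37C; cpds in DMSO + HCMV-luc, MOI 1 PFU/cell; 72 h 37C; OneGlo luminescence after 5 min RT; norm. to buffer vs Salinomycin 10uM.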
HCV inhibitor: blocks hepatitis C virus. hit rate 3.4% among 340,000. Potency, µM (top dose mostly 41.8 µM), without a hit: at the top dose activity change, negative = inhibition, usual class: inhibitors. Huh7.5.1 HCVcc-Cre infection, luciferase reporter, 44 h. AID 651820; also: potency is read from the fitted curve at half-maximal effect
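Luciferase read-out (15 sec integration) after a 15 min room-temperature substrate step quantifies HCVcc-Cre infection. Cells, 1,000 per well, had compound added 4 h post-plating, then virus at ~0.5 moi, and were cultured 44 h.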
AmpC detergent: AmpC beta-lactamase inhibition with detergent present; P00811; AmpC hydrolysis of nitrocefin, absorbance 480 nm, 0.01% Triton; hit rate 0.041% among 370,000; Potency, µM (highest dose often 114 µM), for the others: at the highest dose activity change, negative = inhibition, usual class: inhibitors;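 also: potency is read from the fitted curve at half-maximal effect; 0% = no-compound wells and -100% = no-enzyme wells; nearly all actives have a fitted effect of over 25% in size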
Target sequence (P00811 whole entry, looked up): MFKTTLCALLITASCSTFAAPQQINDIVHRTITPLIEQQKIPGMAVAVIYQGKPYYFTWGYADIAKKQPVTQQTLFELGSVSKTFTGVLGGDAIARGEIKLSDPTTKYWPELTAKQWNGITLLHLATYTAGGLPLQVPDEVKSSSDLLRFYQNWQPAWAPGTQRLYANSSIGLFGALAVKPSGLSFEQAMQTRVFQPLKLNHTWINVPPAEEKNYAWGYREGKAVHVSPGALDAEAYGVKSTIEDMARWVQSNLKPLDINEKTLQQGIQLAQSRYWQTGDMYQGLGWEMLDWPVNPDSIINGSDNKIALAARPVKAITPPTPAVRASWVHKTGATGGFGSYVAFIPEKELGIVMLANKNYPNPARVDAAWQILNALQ
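20 mM phosphate pH 7.0 + 0.01% (detergent screen) or 0.0001% Triton X-100; 5.3 nM AmpC reagent; cpd preinc 15 min RT; nitrocefin (800 uM stock) to start; A480 q20 s × 4 min; Activity was normalised to no-enzyme and no-compound control wells.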
AmpC no deterg: blocks E. coli AmpC beta-lactamase in detergent-free assay; P00811; AmpC nitrocefin hydrolysis, absorbance 480 nm, 0.0001% Triton; Potency, µM (series often up to 57.1 µM), inactives show at the highest dose activity change, negative = inhibition, hits mostly inhibitors; hit rate 0.52% among 330,000;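 also: potency is read from the fitted curve at half-maximal effect; plate controls were no compound for no effect and no enzyme for full effect; nearly all actives have a fitted effect of over 20% in size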
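20 mM phosphate pH 7.0 + 0.01% (detergent screen) or 0.0001% Triton X-100; 5.3 nM AmpC reagent; cpd preinc 15 min RT; nitrocefin (800 uM stock) to start; A480 q20 s × 4 min; Activity was normalised to no-enzyme and no-compound control wells.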
* = called active by the depositor; [ ] = remark or other dose. Unless noted, calls follow the shape of the dose curve; as a rule, active = well fitted curve in the direction sought with a large enough effect; inconclusive = small, poorly fitted or top-dose-only effect, or another doubt; inactive = no such curve, though single readings can be large; an effect the other way counts as inactive or inconclusive. Unless noted, % is scaled to controls: 0 for no effect and ±100 for the full control effect.

Results for CCOC(=O)c1ccccc1NC(=O)COC(=O)c1ccc(OCC(=O)N2CCOCC2)c(OCC)c1 ?
FMDV antiviral: inconclusive; HCMV antiviral: 0.0; HCV inhibitor: inconclusive

Results for CN1C2C=CC(=O)C1C1C(=O)N(c3ccccc3)C(=O)C12 (stereo unspecified) ?
FMDV antiviral: inconclusive; HCMV antiviral: -23.2

What do the screens show for `CC(C)CC(OC(=O)c1ccco1)C(=O)NC1CCCCC1` (stereo unspecified)?
FMDV antiviral: -2.5%; HCMV antiviral: 12.7; HCV inhibitor: 2.9%; AmpC detergent: 31.6µM*; AmpC no deterg: 13.3%

How did CCN(CCO)CCCC(C)Nc1ccnc2cc(Cl)ccc12 (stereo unspecified) do in these assays?
FMDV antiviral: -13.7%

What do the screens show for `N#C/C(=C\c1ccc(OCc2ccc(Br)cc2)cc1)C(=O)Nc1cccc(C(=O)O)c1`?
FMDV antiviral: 3.1%; HCMV antiviral: 12.7; HCV inhibitor: 8.5%; AmpC detergent: -12.0%; AmpC no deterg: -52.2%

Results for Nc1c(N(Cc2ccco2)C(=O)c2ccc(Cl)cc2)c(=O)[nH]c(=O)n1Cc1ccccc1 ?
FMDV antiviral: -3.1%; HCMV antiviral: -70.8*; HCV inhibitor: 31.2%; AmpC detergent: -1.4%; AmpC no deterg: -18.5%

What do the screens show for `COc1ccc(C(=O)NC(=S)NNC(=O)c2ccc3ccccc3n2)cc1`?
FMDV antiviral: -28.8%; HCMV antiviral: -97.4*; HCV inhibitor: 11.2µM*; AmpC detergent: -2.0%; AmpC no deterg: -45.0%

How did O=C1/C(=C/c2ccccc2Cl)SC(=S)N1CCC(=O)N1CCCCC1CCO (stereo unspecified) do in these assays?
FMDV antiviral: -11.6%; HCMV antiviral: -80.9*; HCV inhibitor: 17.7%; AmpC detergent: -7.0%; AmpC no deterg: 124.8%

How did CC(=O)c1cccc(NC(=O)C2Cc3c(-c4ccco4)ccnc3O2)c1 (stereo unspecified) do in these assays?
FMDV antiviral: -9.6%; HCMV antiviral: -61.8*

What do the screens show for `CC(C)(C)C(=O)Nc1nc2nc(-c3ccccc3)cc(=O)n2[nH]1`?
FMDV antiviral: 12.9%; HCMV antiviral: 5.2; AmpC detergent: 2.0%

What do the screens show for `Cc1ccc(C)n1-c1ccc(C(=O)NC2CCN(Cc3ccccc3)CC2)cc1`?
FMDV antiviral: inconclusive; HCMV antiviral: -61.7*; HCV inhibitor: inconclusive; AmpC detergent: -3.1%; AmpC no deterg: -6.0%

What do the screens show for `COc1ccc(-n2c(SCC(=O)Nc3cc(C)on3)nc3c([nH]c4ccccc43)c2=O)cc1`?
FMDV antiviral: -23.6%; HCMV antiviral: -13.1; HCV inhibitor: 0.5%; AmpC detergent: 4.8%; AmpC no deterg: -3.9%

Results for Cc1cc(C)cc(N2C(=O)NC(=O)/C(=C\c3cccn3-c3ccccc3)C2=O)c1 ?
FMDV antiviral: 35.5µM*; HCMV antiviral: -20.3; HCV inhibitor: inconclusive; AmpC detergent: inconclusive; AmpC no deterg: -19.6%

What do the screens show for `COC1C(CO)OC(n2c3c(Cl)cccc3c3c4c(c5c6cccc(Cl)c6[nH]c5c32)C(=O)NC4=O)C(O)C1O` (stereo unspecified)?
FMDV antiviral: -18.9%; HCMV antiviral: -97.6*; HCV inhibitor: inconclusive

What do the screens show for `COC(=O)c1ccc(C(C(=O)NCc2ccccc2)N(Cc2cccs2)C(=O)c2cnccn2)cc1` (stereo unspecified)?
FMDV antiviral: -10.8%; HCMV antiviral: 3.8; HCV inhibitor: 12.5%; AmpC detergent: -1.1%; AmpC no deterg: 52.9%

Results for Cc1cc(C)c2nc(NNC(=O)c3ccc(S(=O)(=O)N4CCCC(C)C4)cc3)sc2c1 (stereo unspecified) ?
FMDV antiviral: inconclusive; HCMV antiviral: -98.5*; HCV inhibitor: 7.94µM*; AmpC detergent: inconclusive; AmpC no deterg: inconclusive

How did COc1ccc(CCNc2oc(COc3ccc(Cl)cc3)nc2C#N)cc1OC do in these assays?
FMDV antiviral: 31.6µM*; HCMV antiviral: -23.0; AmpC detergent: 4.7%

What do the screens show for `O=C(O)c1cc(-c2ccc(Br)s2)nc2ccccc12`?
FMDV antiviral: 50.2%; HCMV antiviral: 16.5; HCV inhibitor: 7.3%; AmpC detergent: -2.5%; AmpC no deterg: -18.3%

What do the screens show for `C[C@H](CO)N1C[C@H](C)[C@@H](CN(C)C(=O)NC2CCCCC2)Oc2ncc(Br)cc2C1=O`?
FMDV antiviral: 6.9%; HCMV antiviral: 27.7

Results for CCCCOc1ccc(S(=O)(=O)Nc2cccnc2)cc1 ?
HCMV antiviral: -75.9*; HCV inhibitor: 10µM*; AmpC detergent: 0.3%; AmpC no deterg: -35.4%

What do the screens show for `CCN(CC)CCNC(=O)c1cc2cc(Br)ccc2s1`?
FMDV antiviral: -6.1%; HCMV antiviral: 4.0; HCV inhibitor: 12.6µM*; AmpC detergent: 4.1%; AmpC no deterg: 11.6%

What do the screens show for `COc1ccc(C(=O)Nc2ccc3nc(N4CCOCC4)sc3c2)cc1OC`?
FMDV antiviral: -9.4%; HCMV antiviral: 87.6; HCV inhibitor: inconclusive; AmpC detergent: 2.6%; AmpC no deterg: -4.1%

What do the screens show for `Cc1ccc(NC(=O)Nc2ccc3c(c2)OCO3)c(OC(F)F)c1`?
FMDV antiviral: 50.0%; HCMV antiviral: 62.0; HCV inhibitor: -26.5%; AmpC detergent: -3.7%; AmpC no deterg: -33.0%

Results for Cc1ccc(-c2[nH]ncc2C(=O)c2cccc(F)c2)c(O)c1 ?
FMDV antiviral: -2.2%; HCMV antiviral: -74.6*; HCV inhibitor: inconclusive; AmpC detergent: -7.2%; AmpC no deterg: -30.4%

Results for CCN(CC)S(=O)(=O)c1ccc(S(=O)(=O)N(Cc2ccccn2)Cc2ccco2)cc1 ?
HCMV antiviral: -22.7; HCV inhibitor: 10µM*; AmpC detergent: -11.8%; AmpC no deterg: 32.4%

How did COc1ccccc1CN(C)C(=O)c1cc(-c2cccs2)nc2ccccc12 do in these assays?
FMDV antiviral: 0.0%; HCMV antiviral: -6.9; HCV inhibitor: inconclusive; AmpC detergent: -10.0%; AmpC no deterg: -1.8%

Results for CCCCc1c(C)c(C#N)c2nc3ccccc3n2c1Nc1c(C)n(C)n(-c2ccccc2)c1=O ?
FMDV antiviral: -13.7%; HCMV antiviral: -90.0*; HCV inhibitor: inconclusive; AmpC detergent: 1.0%; AmpC no deterg: -12.6%

How did c1ccc(C(c2c[nH]c3ccccc23)c2c[nH]c3ccccc23)nc1 do in these assays?
FMDV antiviral: -29.5%; HCMV antiviral: 22.9; HCV inhibitor: -0.3%; AmpC detergent: -10.6%; AmpC no deterg: -8.4%

How did C[C@H]1[C@@H](c2ccccc2)Oc2ccc(Cl)cc2S(=O)(=O)N1Cc1cccc(Cl)c1 do in these assays?
HCMV antiviral: -9.5

What do the screens show for `COc1cc(/C=C/C(=O)CC(=O)/C=C/c2ccc(O)c(OC)c2)ccc1O`?
FMDV antiviral: inconclusive; HCMV antiviral: -35.0; HCV inhibitor: inconclusive; AmpC detergent: -8.7%; AmpC no deterg: -22.0%
